The source of these data is PubChem BioAssay.

The test system of this assay is Noggin (protein binding on small-molecule microarray). As to the kind of experiment: Noggin binders on small-molecule microarray, primary screen, biochemical, 635/667 nm fluorescence (AID 1095).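 Also: score merges 667 nm feature fluorescence with signal to noise over triplicate slides.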 Conditions: 635 nm fluorescence, higher = more signal.
In turn, `Cc1ccc(NN2C(C(O)c3c(F)cccc3Cl)C=CC3C(=O)N(C4CCCCC4)C(=O)C32)cc1` (stereo unspecified) showed a composite z-score of -0.203.

Molecule `CC(C)N1C(=O)C[C@@](C(=O)O)(c2ccc([N+](=O)[O-])cc2)[C@H]1c1ccc(CO)cc1` had a composite z-score of -1.13.

Molecule `CCCN1C(=O)[C@@]2(Cc3ccccc31)N=C(c1ccc(OCCCO)cc1)O[C@H]2c1ccccc1` registered a composite z-score of 0.643.

In turn, `C=CCN1C(=O)[C@]2(CCS(=O)(=O)c3ccccc3)N=C(c3ccc(OCCCO)cc3)O[C@@H]2c2ccccc21` yielded a composite z-score of 1.49.

In turn, `C=CC[C@@]1(C(=O)NCCCOC)N=C(c2ccc(OCCCO)cc2)O[C@@H]1c1ccccc1` displayed a composite z-score of 0.0729.

In turn, `COC(=O)c1c(CC[C@@H](CO)NC(=O)N2CCC[C@H]2Cn2cc(C3(O)CCCCC3)nn2)oc(C(C)=O)c1C(=O)OC` had a composite z-score of 0.872.

With `COCC(=C=CC[C@H](O)c1ccc(OCCO)cc1)CCO`, the composite z-score amounted to 1.21.

As to `C=CCNC(=O)[C@@H]1[C@H]2C(=O)O[C@H](c3ccccc3)[C@H](c3ccccc3)N2[C@H](c2ccccc2OCCO)[C@@]12C(=O)N(C(=O)OCCOC)c1ccc(C#CC3(O)CCCCCC3)cc12`, the composite z-score was 1.02.

Take `COc1ccc([Si](C)(C)[C@@H]2[C@@H](CCO)O[C@]3(C(=O)N(Cc4ccccc4)c4ccc(N5C(=O)c6cccc7cccc5c67)cc43)[C@H]2C)cc1`: the composite z-score is -0.129.

`C=CC[C@]1(C(=O)N2CCCCC2)N=C(c2ccc(OCCCO)cc2)O[C@H]1c1ccccc1CN=[N+]=[N-]` gave a composite z-score of 0.562.

Regarding `COC(=O)C1(CC(C)C)C=C2C(=C(c3ccccc3)C(=O)C2C)CN1` (stereo unspecified), the composite z-score was -1.13.

Take `COc1ccc(CCNC(=O)[C@@H]2c3ccccc3C(=O)N(C3CCCCC3)[C@H]2c2ccc(CO)cc2)cc1`: the composite z-score was -0.282.

Molecule `CCCCCN1CC=CC23O[C@@H]4C=CCCOC(=O)C4[C@H]2C(=O)N(CCCCCCO)[C@@H]3C1=O` (stereo partly specified) gave a composite z-score of -0.362.

The molecule `CCOC(=O)C[C@H]1[C@H](OC(=O)c2ccc(-c3ccccc3)cc2)[C@@H](NC(=O)CC(C)C)c2cc(OCCCO)ccc2N1C(=O)c1ccc2ccccc2n1` came in with a composite z-score of 0.481.

Regarding `COC(=O)C(CC#Cc1ccc2c(c1)[C@]1(C(=O)N2)[C@H](c2ccc(O)cc2)N2[C@H](c3ccccc3)[C@H](c3ccccc3)OC(=O)[C@H]2[C@@H]1C(=O)NC[C@H](O)c1ccccc1)C(=O)OC`, the composite z-score stood at 0.668.

`COC(=O)[C@]1(CCS(=O)(=O)c2ccccc2)N=C(c2ccc(OCCCO)cc2)O[C@@H]1c1ccccc1N=[N+]=[N-]` showed a composite z-score of 1.22.

With `O=C1C2C=CC(C(O)C3CC=CCC3)N(Nc3ccccc3)C2C(=O)N1c1ccccc1` (stereo unspecified), the composite z-score is -0.146.

`CCOC(=O)C[C@H]1[C@H](OC(=O)c2cc3ccccc3oc2=O)[C@@H](NC(=O)c2ccccc2)c2cc(OCCCO)ccc2N1C(=O)c1ccccc1` came in with a composite z-score of 0.992.

Consider `COc1ccc([Si](C)(C)[C@H]2[C@H](CC(=O)N3Cc4ccccc4C[C@H]3CO)O[C@@]3(C(=O)N(Cc4ccc(N5CCOC5=O)cc4)c4ccccc43)[C@@H]2C)cc1`, for which the composite z-score was determined as 1.46.

As to `CC1CC/C=C\[C@H]2OC34C=CCN(C(C)C)C(=O)[C@H]3N(CCO)C(=O)[C@@H]4C2C(=O)O1` (stereo partly specified), the composite z-score is -1.87.

`COCCCNC(=O)[C@@H]1c2ccccc2C(=O)N(C(C)C)[C@H]1c1ccc(CO)cc1` had a composite z-score of 0.523.

Consider `COc1cccc(C)c1NC(=O)O[C@H]1[C@H](OC(=O)Nc2ccccc2-c2ccccc2)[C@H](OC(=O)Nc2ccccc2-c2ccccc2)[C@@H](OC)O[C@@H]1CO`, for which the composite z-score was 1.14.

For the molecule `CC(C)c1ccc(NN2C(C(O)c3ccc(F)cc3)C=CC3C(=O)N(c4ccccc4)C(=O)C32)cc1` (stereo unspecified), the composite z-score was -0.101.

`C#CCN(Cc1ccccc1Br)[C@H](/C=C/c1ccccc1)[C@@H](O)Cc1ccccc1`: the composite z-score was -1.24.

As to `[N-]=[N+]=Nc1ccccc1C[C@]1(C(=O)NCC(O)CO)COC(c2ccc(OCCCO)cc2)=N1` (stereo partly specified), the composite z-score was -0.906.

`O=C1O[C@@H](c2ccccc2)[C@@H](c2ccccc2)N2[C@@H](c3ccc(OCCO)cc3)[C@]3(C(=O)Nc4ccc(C#CC5=CCCCC5)cc43)[C@@H](C(=O)NC[C@H](O)c3ccccc3)[C@H]12` came in with a composite z-score of 1.51.

Molecule `CCCC=C(CCC)[C@@H](NS(=O)(=O)c1ccc(C(F)(F)F)cc1)c1ccccc1` showed a composite z-score of -0.0917.

Take `CCCCCCCCCC(O)C1C=CC2C(=O)N(c3ccccc3)C(=O)C2N1Nc1cc(OC)c(OC)c(OC)c1` (stereo unspecified): the composite z-score is -0.344.

As to `O=C(c1ccccc1)N1C(=O)[C@]2(Cc3ccccc31)N=C(c1ccc(OCCCO)cc1)O[C@@H]2c1ccccc1`, the composite z-score turned out to be 1.12.

Turning to `CCCCC=C[C@@H](NC(=O)OCc1ccccc1Cl)c1ccccc1`, the composite z-score is 1.34.

Turning to `COc1cc(C(O)C2C=CC3C(=O)N(C)C(=O)C3N2Nc2ccccc2)cc(OC)c1OC` (stereo unspecified), the composite z-score was -0.339.

`C=CC[C@H](OC(=O)Nc1ccc(SC)cc1)c1ccc(O)c2ccccc12`: the composite z-score was determined as 1.1.

As to `[N-]=[N+]=Nc1ccccc1C[C@@]1(C(=O)N2CCOCC2)N=C(c2ccc(OCCCO)cc2)O[C@@H]1c1ccccc1`, the composite z-score was determined as 0.955.

`COc1ccc(C(=O)Nc2ccc(CN3C(=O)[C@]4(O[C@H](CC(=O)N5Cc6ccccc6C[C@H]5CO)[C@@H]([Si](C)(C)c5ccc(OC)cc5)[C@@H]4C)c4ccccc43)cc2)cc1` yielded a composite z-score of 1.34.

In turn, `C=CCNC(=O)[C@@H]1[C@H]2C(=O)O[C@H](c3ccccc3)[C@H](c3ccccc3)N2[C@H](c2ccc(O)cc2)[C@@]12C(=O)N(C(=O)OCCOC)c1ccc(C#CC3=CCCCC3)cc12` had a composite z-score of 1.14.

The molecule `C=CCOC(=O)[C@@]1(Cc2ccccc2)C[C@H]2CO[C@H](c3ccc(OC)cc3)N2C1=O` returned a composite z-score of 0.224.
